Assay outcomes from PubChem.
KB-3-1 tox: kills parental KB-3-1 adenocarcinoma cells. AID 1347075. Potency, µM (series often up to 46.1 µM), hits mostly cytotoxic. hit rate 1.4% among 400,000. KB-3-1 viability, CellTiter-Glo ATP luminescence, 72 h; further: nearly all actives have a fitted effect of over 60% in size
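KB-3-1 cells, DMEM (no phenol red) + 10% FBS; compound by pin transfer, 72 h, 37 °C. Readout: CellTiter-Glo luminescence after 10 min. Data normalized, curve-fitted.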
MCF10A rerep: DNA re-replication induction in MCF 10a cells; MCF 10A DNA re-replication, Hoechst nuclear intensity, 48 h; Potency, µM (titrated, usually from 46.1 µM), usual class: activators; AID 624296; hit rate 2.9% among 350,000; further: nearly all actives have a fitted effect of over 50% in size
ELG1 repair inh: ELG1-dependent DNA repair inhibition. Potency, µM (top dose mostly 46.1 µM), actives largely listed as inhibitors. AID 504467. hit rate 2.3% among 330,000. HEK293T ELG1-luciferase reporter, luminescence, 16 h; DNA damage induced by 5-fluorouridine; further: nearly all actives have a fitted effect of over 55% in size
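Luminescence from the luciferase reporter, measured 30 min after ONE-Glo reagent at room temperature, was the read-out. Beforehand, 2,000 cells per well were exposed for 16 hr at 37 °C to 5-fluorouridine together with compound or vehicle.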
SW480 rereplic: inducers of DNA re-replication in SW480 colon cancer cells; Potency, µM (highest dose often 46.1 µM), usual class: activators; SW480 DNA re-replication, Hoechst DNA content imaging, 48 h; hit rate 1.8% among 340,000; AID 624297; further: nearly all actives have a fitted effect of over 55% in size
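Cells (250 per well) received 23 nL compound or DMSO by pin tool and were kept 48 hr at 37 C, 5% CO2. Nuclei were then stained with Hoechst for 40 min and scanned for DNA content.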
KB-V1 cytotox: KB-V1 MDR subline cytotoxicity; KB-V1 MDR cells viability, CellTiter-Glo, 72 h; Potency, µM (doses to about 46.1 µM), actives largely listed as cytotoxic; hit rate 3.4% among 400,000; AID 1347076; further: nearly all actives have a fitted effect of over 60% in size
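KB-V1 MDR subline cells in DMEM (phenol-red free, 10% FBS) exposed to compounds in qHTS concentration series for 72 h at 37 degrees C. Viability read by CellTiter-Glo luminescence; concentration-effect curves fitted after normalization and correction.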
A number is an active result; 0 = inactive; ? = inconclusive; - = no result shown; ! = not confirmed by another sample; [ ] = another dose, or the depositor's remark. An excerpt weighted towards active compounds, which were near 8.1% of everything screened. The call rests on the fitted dose curve; in most records, active means well fitted curve in the direction sought with a large enough effect; inconclusive means small, poorly fitted or top-dose-only effect, or another doubt; inactive means no such curve, though single readings can be large; an effect the other way counts as inactive or inconclusive.

SMILES	KB-3-1 tox	MCF10A rerep	ELG1 repair inh	SW480 rereplic	KB-V1 cytotox
FC(F)(F)c1nnc2c(Sc3ccccn3)nc3ccccc3n12	?	?	0	?	?
CCCC(=O)N(Cc1cc(=O)[nH]c2ccccc12)c1ccc(C)cc1C	0	0	0	0	0
CC(C)n1c2ccccc2c2nc3ccccc3nc21	0	23µM	0	?	0
COc1ccc(/C=C/C(=O)NCC(=O)N/N=C/c2cc(Br)ccc2OCc2ccccc2)cc1	0	0	?	0	0
O=C(NC(NC(=S)Nc1ccc(Cl)cc1Cl)C(Cl)(Cl)Cl)c1cccc([N+](=O)[O-])c1 (stereo not drawn)	?	12µM	0	21µM	?
CCc1nc2ccc(C(=O)N3CCN(C(=O)c4ccco4)CC3)cn2c1N(C=O)Cc1ccc(OC)cc1	0	-	-	-	0
CN(CP(=O)(O)CN(C)S(C)(=O)=O)S(C)(=O)=O	0	0	0	0	0
CCOC(=O)c1cc2c(=O)n3ccccc3nc2n(CCCOC)c1=NC(=O)C(C)(C)C	?	?	0	18.4µM	0
CCC/C=N/Nc1nc2ccccc2s1	0	?	?	?	?
CC(=O)Oc1ccc(C(=O)Nc2ccccc2NC(=O)c2ccc(OC(C)=O)cc2)cc1	0	0	0	0	0
O=C(C[n+]1ccccc1)Nc1ccccc1C(F)(F)F	0	3.3µM	0	0	0
COc1ccc(C(=O)CSc2nnc(-c3cc4ccccc4cc3O)n2Cc2ccco2)cc1	?	0	?	0	7.31µM!
OCCN1CCN(CC(O)COC(c2ccc(F)cc2)c2ccc(F)cc2)CC1 (stereo not drawn)	0	23µM	0	0	0
CC1=C(c2ccc(C)cc2)[N+](=O)C(C)(C)N1[O-]	0	0	?	0	0
Cc1c(C(=O)NC(C)c2ccccc2)c(-c2ccccc2)nn1-c1ccccc1 (stereo not drawn)	0	0	0	0	0
O=C1CCCN1c1ccc(S(=O)(=O)Nc2ccc3c(c2)OCCO3)cc1	18.4µM	0	?	0	18.4µM
CCN(CC)c1ccc(NC(=O)c2ccccc2)cc1S(=O)(=O)Nc1ccccc1OC	0	0	?	0	15µM
CCCCOP(=O)(c1ccc(N(C)C)cc1)C(O)c1ccc(C(C)C)cc1 (stereo not drawn)	?	0	0	0	0
Cc1cccn2c(=O)c3cc(C#N)c(=NC(=O)c4ccccc4)n(Cc4ccco4)c3nc12	0	2.3µM	-	7.3µM	?
CC(C)NC(=O)C1C(c2ccc(C(F)(F)F)cc2)=Nc2ccccc2N1C(=O)c1cccc(C(F)(F)F)c1 (stereo not drawn)	0	-	-	-	0
COc1ccccc1N1CCN(C(=O)c2c(-c3ccccc3Cl)noc2C)CC1	20.6µM	0	?	?	?
O=C(C(=Cc1ccccc1)CN1CCCCC1)c1ccccc1	5.17µM	0.651µM	-	2.91µM	?
O=C(COc1ccc(Cl)cc1)OCCNC12CC3CC(CC(C3)C1)C2	-	0	-	0	-
COc1cccc(-c2cc(C(=O)Nc3cc(OC)c(OC)c(OC)c3)on2)c1	9.2µM	-	-	-	?
Cc1ccc(N=C2NC(=O)CS2)cc1C	?	0	0	0	9.2µM
SMILES	KB-3-1 tox	MCF10A rerep	ELG1 repair inh	SW480 rereplic	KB-V1 cytotox
Cc1cccc(NC(=O)/C(C#N)=C/c2cn(CC(=O)NCc3ccco3)c3ccccc23)c1	0	8.2µM	0	?	0
COc1ccc(-c2nc(-c3cccs3)c(-c3cccs3)[nH]2)cc1OC	0	0	21µM	0	0
O=[N+]([O-])c1cccc(COc2ncnc3cc([N+](=O)[O-])ccc23)c1	0	0	10µM	0	0
Cc1ccsc1/C=C1\Oc2cc(OCC(=O)c3ccccc3)ccc2C1=O	0	?	0	0	0
Cc1ccc(Nc2nnc(SC/C(O)=C(\C#N)c3nc4ccccc4[nH]3)s2)c(C)c1	0	?	0	0	0
N/C(=N\OC(=O)Nc1cccc(C(F)(F)F)c1)c1ccno1	0	0	0	0	0
CCc1nc(NCCC(C)C)c2nnn(Cc3ccccc3)c2n1	0	0	0	0	0
CC(=O)c1c(OC(=O)c2ccccc2)c2ccccc2n1C	0	?	0	0	0
O=C(C1=C[C@H](c2coc3ccccc3c2=O)C[C@H](OCc2ccc(CO)cc2)O1)N1CCN(Cc2ccc3c(c2)OCO3)CC1	0	?	13µM	0	0
